Values joined by “and” are separate entries in the source; they are usually repeats but may differ in a detail not shown here. Equal values may be shown once. Records with an inconclusive call do not appear. Some structures have more than one record in an assay (separate samples or runs), and their calls can disagree. Active and inactive are the calls of the source. Calls follow the shape of the dose curve; as a rule, active = well fitted curve in the direction sought with a large enough effect; inconclusive = small, poorly fitted or top-dose-only effect, or another doubt; inactive = no such curve, though single readings can be large; an effect the other way counts as inactive or inconclusive.

Assay [1] deals with Cytochrome P450 3A7 (Homo sapiens) (UniProt P24462). The assay is described as follows: Cytochrome P450 family 3 subfamily A member 7 (CYP3A7) small molecule antagonists: luciferase biochemical qHTS assay (AID 1963596). Also: nearly all actives have a fitted effect of over 40% in size. The procedure, abridged:
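Biochemical CYP3A7 activity measured with P450-Glo system: luciferin formed from proluciferin substrate in NADPH-driven reaction (1 h, room temperature) after 10 min compound preincubation. Signal in relative luminescence units.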

Assay [2] can be described thus: Viability qHTS for spleen associated tyrosine kinase inhibitor (SYKi) naive MV4-11 cells (AID 1963823). Also: nearly all actives have a fitted effect of over 40% in size. Also: potency is read from the fitted curve at half-maximal effect. The method in brief: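 SYK inhibitor-naive MV4-11 cells, 500 per well, exposed to compounds for 72 hr at 37 C, 5% CO2. Viability read as CellTiter-Glo luminescence after 10 min at room temperature.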
Assay [3] in a line: Cellular viability qHTS for adrenocortical cancer (ACC) cell line SW-13 (AID 1963989). Also: nearly all actives have a fitted effect of over 65% in size. Also: potency is read from the fitted curve at half-maximal effect.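 As to activity (max response): cells grown in serum-free medium with ITS supplement; % is scaled to controls: 0 for no effect and ±100 for the full control effect.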 To be noted: SW-13 ACC cells viability, CellTiter-Glo, 48 h; activity (max response): stronger effect = lower value. The method in brief:
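Luminescent ATP read-out (CellTiter-Glo, 20 min at room temperature) measured metabolically competent SW-13 cells after 48 h compound treatment. Final concentrations spanned up to 46 uM; bortezomib served as positive control.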
On the technique in general: qHTS replaces the single test concentration by a dilution series.

Assay [4] can be described thus: Cellular viability qHTS for adrenocortical cancer (ACC) cell line NCI-H295R (AID 1963990). Also: nearly all actives have a fitted effect of over 60% in size. Also: potency is read from the fitted curve at half-maximal effect. The method in brief: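 IC50 and maximal efficacy derive from four-parameter logistic modelling of titration curves, with reads scaled between DMSO-only wells (0%) and doxorubicin hydrochloride (100% inhibition). Compounds spanned up to 46 uM over 48 h.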
Assay [5] in a line: Quantitative highthroughput screen to assess conditional lethalithy of NOMO1 cells grown in Human Plasma-Like Medium with dialyzed fetal bovine serum (HPLM+ds) (AID 1963878). Also: potency is read from the fitted curve at half-maximal effect; nearly all actives have a fitted effect of over 35% in size. The method in brief: (§1)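 Each medium arm—HPLM with 10% dialyzed FBS, or RPMI1640 with 5 mM glucose and 10% untreated or dialyzed FBS—was screened against an 11-point, 3-fold compound titration for 48 h at 37 °C, with CellTiter-Glo luminescence as endpoint.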

Assay [6] can be described thus: Quantitative highthroughput screen to assess conditional lethalithy of P12 Ichikawa cells grown in Human Plasma-Like Medium with dialyzed fetal bovine serum (HPLM+ds) (AID 1963879). Also: nearly all actives have a fitted effect of over 35% in size. Also: potency is read from the fitted curve at half-maximal effect. As to Viability: series mostly up to about 46 µM. Conditions: Potency: viability. The procedure, abridged: as §1
A short description of assay [7]: Quantitative highthroughput screen to assess conditional lethalithy of SEM cells grown in Human Plasma-Like Medium with dialyzed fetal bovine serum (HPLM+ds) (AID 1963882). Also: nearly all actives have a fitted effect of over 35% in size. Also: potency is read from the fitted curve at half-maximal effect. As to Viability: series mostly up to about 46 µM. The procedure, abridged: as §1
Assay [8] is described as follows: Quantitative highthroughput screen to assess conditional lethalithy of SEM cells grown in RPMI1640 with unreated serum (RPMI+s) (AID 1963883).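 Also: 100% = DMSO wells and 0% = empty wells without cells; nearly all actives have a fitted effect of over 35% in size.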 The method in brief: as §1
Assay [9] can be described thus: Quantitative highthroughput screen to assess conditional lethalithy of SEM cells grown in RPMI1640 with dialyzed fetal bovine serum (RPMI+ds) (AID 1963884). The procedure, abridged:
as §1

Assay [10] is described as follows: Quantitative highthroughput screen to assess conditional lethalithy of P12 Ichikawa cells grown in RPMI1640 with dialyzed fetal bovine serum (RPMI+ds) (AID 1963880). Also: nearly all actives have a fitted effect of over 35% in size. Also: potency is read from the fitted curve at half-maximal effect.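 As to Viability: 100% = DMSO wells and 0% = empty wells on each plate.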 To be noted: Potency: P12-Ichikawa viability. The procedure, abridged:
as §1

Assay [11] in a line: Quantitative highthroughput screen to assess conditional lethalithy of P12 Ichikawa cells grown in RPMI1640 with untreated serum (RPMI+s) (AID 1963881). To be noted: Potency: viability. The method in brief:
as §1

A short description of assay [12]: Quantitative highthroughput screen to assess conditional lethalithy of NOMO1 cells grown in RPMI1640 with untreated serum (RPMI+s) (AID 1963876). The procedure, abridged: as §1

Chain of Cytochrome P450 3A7 (Homo sapiens) (P24462 whole entry, looked up): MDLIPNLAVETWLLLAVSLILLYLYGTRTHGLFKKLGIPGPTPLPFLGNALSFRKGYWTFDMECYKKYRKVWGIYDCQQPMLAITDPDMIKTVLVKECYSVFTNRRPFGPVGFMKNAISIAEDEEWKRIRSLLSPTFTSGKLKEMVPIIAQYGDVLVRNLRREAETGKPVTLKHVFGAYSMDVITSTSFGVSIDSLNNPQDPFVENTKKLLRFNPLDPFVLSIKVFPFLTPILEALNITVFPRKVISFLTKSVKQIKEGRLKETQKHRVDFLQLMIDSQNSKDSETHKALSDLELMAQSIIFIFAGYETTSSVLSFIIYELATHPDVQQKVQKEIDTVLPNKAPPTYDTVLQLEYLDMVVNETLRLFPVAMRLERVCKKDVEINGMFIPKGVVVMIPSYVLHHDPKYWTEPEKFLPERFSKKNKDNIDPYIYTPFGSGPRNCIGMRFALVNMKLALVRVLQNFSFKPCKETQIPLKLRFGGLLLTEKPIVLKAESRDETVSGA

For `CCOc1ncc(F)c(=O)[nH]1`, the Potency entry in [1] and in assay [2] was “inactive” each time. In addition, in assay [3], the activity (max response) is 18.7% (inactive).

On to `CC1(c2ccccc2)OC(C(=O)O)=CC1=O` (centres undefined), for which the Potency result in assay [1] and in [2] was “inactive” in each case. Besides, the activity (max response) in [3] was -17.9% (inactive).

`Cc1c[nH]c2ccccc12`: the Potency entry in assay [1] and in assay [2] was “inactive” throughout. Besides, the activity (max response) in [3] is 13.2% (inactive).

For the compound `NC/C=C/C(=O)O`, the Potency entry in assay [1], in assay [2] and in assay [4] was “inactive” each time. For the same compound, the activity (max response) in assay [3] was 8.43% (inactive).

Take `CCN1CCN(Cc2ccc(NC(=O)Nc3ccc(Oc4cc(NC)ncn4)cc3)cc2C(F)(F)F)CC1`: the Potency entry in assay [1] and in [2] was “inactive” throughout. Moreover, the Potency in [3] is 3.98 µM (active); in [4], 10 µM (active).

Consider `CC(C)c1cc2c(cc1S(=O)(=O)O)[C@@]1(C)CCC[C@@](C)(C(=O)O)[C@@H]1CC2`, for which the Potency result in assay [1], in [2] and in [4] was “inactive” in each case. Further, in assay [3], the activity (max response) is 15.8% (inactive).

As to `CCCc1c2oc(C(=O)O)cc(=O)c2cc2c(=O)cc(C(=O)O)n(CC)c12`, the Potency result in assay [1], in [2] and in assay [4] was “inactive” each time. In addition, the activity (max response) in assay [3] was -2.58% (inactive).

For `O=C1N=C(O)CN1/N=C/c1ccc(-c2ccc([N+](=O)[O-])cc2)o1`, the Potency result in [1] and in assay [2] was “inactive” throughout. The activity (max response) in assay [3] is 12.2% (inactive).

`CC(C)(C)NC[C@H](O)COc1cccc2c1CCCC2=O`: the Potency result in [1] and in [4] was “inactive” throughout. The Potency in assay [2] is 11.9 µM (active). Moreover, the activity (max response) in assay [3] was -13.3% (inactive).

Regarding `[O-][n+]1cccc(/C(Cl)=N/OC[C@@H](O)CN2CCCCC2)c1`, the Potency result in [1], in [2] and in [4] was “inactive” throughout. Also, the activity (max response) in [3] is 9.86% (inactive).

For the compound `NS(=O)(=O)c1cc(C(=O)O)cc(N2CCCC2)c1Oc1ccccc1`, the Potency entry in assay [1], in assay [2] and in [4] was “inactive” in each case. In addition, the activity (max response) in assay [3] was -0.899% (inactive).

For `O=C(O)c1ccccn1`, the Potency entry in [1], in assay [2] and in assay [4] was “inactive” throughout. The activity (max response) in assay [3] was 1.31% (inactive).

For the compound `CCOC(=O)Cn1cccc1-c1nc(-c2ccc(OC)cc2)c(-c2ccc(OC)cc2)s1`, in assay [1], the Potency entry was “inactive”. The Potency in assay [2] is 9.44 µM (active). Besides, the activity (max response) in assay [3] is 9.49% (inactive).

Consider `Cc1cn([C@H]2C[C@H](F)[C@@H](CO)O2)c(=O)[nH]c1=O`, for which the Potency entry in [1], in assay [2] and in assay [4] was “inactive” throughout. Further, the activity (max response) in assay [3] is 3.39% (inactive).

For the compound `[O-][n+]1cccc(CO)c1`, the Potency entry in assay [1], in assay [2] and in [4] was “inactive” throughout. Moreover, in assay [3], the activity (max response) is 9.62% (inactive).

Take `CC(=O)N/N=C/c1ccc([N+](=O)[O-])o1`: the Potency entry in [1] was “inactive”. Moreover, the Potency in assay [2] was 18.8 µM (active). Also, in assay [3], the activity (max response) was 2.1% (inactive).

For the compound `OC[C@H]1O[C@@H]2O[C@H]3[C@H](O)[C@@H](O)[C@@H](O[C@H]4[C@H](O)[C@@H](O)[C@@H](O[C@H]5[C@H](O)[C@@H](O)[C@@H](O[C@H]6[C@H](O)[C@@H](O)[C@@H](O[C@H]7[C@H](O)[C@@H](O)[C@@H](O[C@H]8[C@H](O)[C@@H](O)[C@@H](O[C@H]1[C@H](O)[C@H]2O)O[C@@H]8CO)O[C@@H]7CO)O[C@@H]6CO)O[C@@H]5CO)O[C@@H]4CO)O[C@@H]3CO`, the Potency entry in assay [1] and in assay [2] was “inactive” throughout. Also, the activity (max response) in assay [3] was -1.71% (inactive).

For `C[C@@H](c1ncncc1F)C(O)(Cn1cncn1)c1ccc(F)cc1F` (some centres undefined), the Potency entry in assay [1], in assay [2] and in [4] was “inactive” in each case. Also, in assay [3], the activity (max response) is 2.11% (inactive).

Turning to `CCCCCC(N)=O`, the Potency entry in assay [1] and in assay [2] was “inactive” throughout. Moreover, in assay [3], the activity (max response) was 5.46% (inactive).

Regarding `Cc1cccc(C)c1NC(=O)c1cc(S(N)(=O)=O)c(Cl)cc1O`, the Potency entry in assay [1], in [2] and in assay [4] was “inactive” in each case. The activity (max response) in [3] is 10.1% (inactive).

Turning to `CCCCN=C(N)NC(=N)N`, the compound was classed as inactive in [1]. The Potency result in [2] and in assay [4] was “inactive” in each case. For the same compound, the activity (max response) in assay [3] is 17.9% (inactive).

For the compound `CCCCCCCCOc1ccc(C(=O)c2ccccc2)c(O)c1`, the Potency result in [1], in assay [2] and in [4] was “inactive” each time. Also, the activity (max response) in [3] is 12.8% (inactive).

For `CCN(CC)CC1CCCCN1CC(=O)N1c2ccccc2C(=O)Nc2cccnc21` (centres undefined), the Potency result in [1], in assay [2] and in [4] was “inactive” in each case. The activity (max response) in assay [3] was -3.91% (inactive).

For the compound `CC(N)C12CC3CC(CC(C3)C1)C2` (centres undefined), the Potency entry in [1], in assay [2], in assay [7], in assay [8], in assay [9] and in assay [4] was “inactive” each time. For the same compound, the values for the Potency in [5] and in assay [6] were 10.5 µM (active) and 26.4 µM (active), respectively.

`CC[N+](C)(CC)CCOC(=O)C1c2ccccc2Oc2ccccc21`: the Potency entry in assay [1] and in [2] was “inactive” each time. For the same compound, the activity (max response) in [3] was -11.3% (inactive).

On to `O=c1[nH]cnc2c1ncn2[C@H]1CC[C@@H](CO)O1`, for which the Potency entry in assay [1], in assay [2], in assay [9] and in [4] was “inactive” throughout. In addition, the Potency in assay [10] was 16.6 µM (active); in assay [7] it was 18.7 µM (active). Besides, the activity (max response) in assay [3] is 1.58% (inactive).

Turning to `COc1cc(C(=O)NCCCCCC(=O)O)cc(OC)c1OC`, the Potency result in assay [1], in assay [2] and in [4] was “inactive” in each case. Besides, the activity (max response) in assay [3] was 6.24% (inactive).

As for `O=C(O)CCCCC1CCSS1` (centres undefined), the Potency entry in assay [1], in assay [2] and in [4] was “inactive” each time. Also, the activity (max response) in assay [3] is 9% (inactive).

On to `Cc1cc(C(C)(C)C)cc(C)c1CC1=NCCN1`, for which the Potency result in [1], in assay [6], in [10], in [11], in assay [8] and in [9] was “inactive” throughout. The Potency result in [4] was “inactive”. The Potency in [2] is 3.72 µM (active). In [3], the activity (max response) was -1.59% (inactive) and -10.9% (inactive).

Take `C=CCc1ccccc1OCC(O)CNC(C)C` (centres undefined): the Potency entry in assay [1] and in assay [2] was “inactive” in each case. In addition, in assay [3], the activity (max response) was 1.07% (inactive).

Turning to `COc1cnc(NS(=O)(=O)c2ccc(N)cc2)nc1`, the Potency entry in assay [1], in assay [7], in [8] and in assay [9] was “inactive” each time. The Potency in assay [2] is 0.0012 µM (active). The activity (max response) in assay [3] is 10.3% (inactive).

Consider `COc1cc(OC)nc(O[C@H](C(=O)O)C(OC)(c2ccccc2)c2ccccc2)n1`, for which the Potency result in assay [1], in assay [2] and in [4] was “inactive” each time. In addition, the activity (max response) in assay [3] was 12.1% (inactive).

With `COc1cc2c(Nc3ccc(Br)cc3F)ncnc2cc1OCC1CCN(C)CC1`, the Potency entry in [1], in [12], in [6], in assay [10] and in assay [11] was “inactive” throughout. Further, the Potency entry in [2] was “inactive and 820 nM (active)”; in assay [3] it was 17.8 µM (active); in assay [4] it was “inactive and 25.1 µM (active)”. In [3], the activity (max response) was -8.28% (inactive).

For `CC(=O)OCC(=O)NCCCOc1cccc(CN2CCCCC2)c1`, the Potency entry in [1], in assay [2] and in assay [4] was “inactive” throughout. Also, the activity (max response) in [3] is 3.89% (inactive).

Regarding `Cc1cccc(OCC(O)CNC(C)(C)C)c1C` (centres undefined), the Potency entry in [1], in [2] and in [4] was “inactive” each time. In addition, the activity (max response) in assay [3] is -1.22% (inactive).

(Values after PubChem BioAssay (NCATS).)
